Measured values from PubChem BioAssay (NCATS).
Several values for one entry are separate records, joined by “and”; a condition that tells them apart may be missing. Equal values may be shown once. Inconclusive results are not listed. Activity calls are given as the source filed them. Unless noted, the call rests on the fitted dose curve; in most records, active means well fitted curve in the direction sought with a large enough effect; inconclusive means small, poorly fitted or top-dose-only effect, or another doubt; inactive means no such curve, though single readings can be large; an effect the other way counts as inactive or inconclusive.

How the values were obtained:
[1] = Cell Viability - MRC5 (AID 434; calls by dose curve;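 further: potency means the concentration at half of the fitted maximal effect; cells exposed to compound for 40 hours at 37 °C; potency reflects cytotoxicity seen as loss of intracellular ATP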); settings: MRC5 lung fibroblast viability, qHTS
Method in brief: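 qHTS cytotoxicity in human lung fibroblast MRC5 cells; 40 hr treatment, 37 °C; cellular ATP by luciferase luminescence; DMSO = 0%, 100 uM tamoxifen = 100% inhibition; Hill-fit AC50.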

[2] = Cell Viability - HUV-EC-C (AID 542); settings: HUV-EC-C endothelial cell viability, qHTS; series mostly up to 92.2 µM;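 further: cells exposed to compound for 40 hours; on the % scale 0 is the no-effect control and ±100 the full control effect; nearly all actives have a fitted effect of over 35% in size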
Method in brief: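 Decrease in cellular ATP, quantified by luciferase luminescence, reflects toxicity in normal human vascular endothelial HUV-EC-C cells given compound for 40 hr in complete culture medium. Values are AC50s from concentration-response curves.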

[3] = Cellular Toxicity (caspase-3) HepG2 (AID 654); settings: HepG2 caspase-3 activation, luminescence; series mostly up to 92.2 µM;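 further: cells exposed to compound for 16 hours before reading; 0% = DMSO alone and 100% = caspase signal from 100 µM tamoxifen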
Method in brief: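 qHTS, HepG2, 1500 cells/well, complete medium; cpd 16 h 37 °C; Caspase-Glo 3/7, 20 min RT; lum. Norm: DMSO vs 100 uM tamoxifen; AC50 Hill fit.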

[4] = Cellular Toxicity (caspase-3) HUV-EC-C (AID 656); settings: HUV-EC-C cells, caspase-3 activation (apoptosis); series mostly up to 92.2 µM
Method in brief: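 HUV-EC-C endothelial cells, 1000/well, were pre-incubated 5 hr at 37°C, then exposed to compounds for 16 hr at 37°C. Caspase-Glo 3/7 luminescence was read after 20 min at room temperature. AC50 came from Hill fits, normalized to DMSO and 100 uM tamoxifen.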

[5] = Cellular Toxicity (caspase-3) SHSY5Y (AID 657); settings: SH-SY5Y caspase-3 activation; series mostly up to 91.7 µM
Method in brief: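 SH-SY5Y human neuroblastoma cells (1500/well) were treated with compounds for 16 h at 37 °C, then Caspase-Glo 3/7 luminescence was read after 1 h at room temperature. Data normalized to DMSO and 10 uM staurosporine; AC50 from Hill fits.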

[6] = Cellular Toxicity (caspase-3) BJ (AID 658); settings: BJ fibroblasts, luminescence; Potency: caspase-3 activation; series mostly up to 91.7 µM
Method in brief: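 Readout: Caspase-Glo 3/7 luminescence increase in BJ cells after 16 hr treatment at 37 °C. Staurosporine and tamoxifen served as positive controls; AC50 values came from Hill modelling of data normalized to DMSO and 10 uM staurosporine.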

[7] = Cellular Toxicity (caspase-3) MRC-5 (AID 659); settings: MRC-5 cells, luminescence, normalized: DMSO 0%, 10 µM staurosporine 100%; series mostly up to 91.7 µM
Method in brief: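 Concentration-dependent caspase 3/7 activation is measured in human normal lung fibroblasts (MRC-5) following 16-hour treatment. AC50 values come from standard Hill-equation modeling of luminescence normalized to DMSO and 10 uM staurosporine.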

[8] = Cellular Toxicity (caspase-3) Mesangial (AID 660); settings: mesangial cells, normalized: DMSO 0%, 100 µM tamoxifen 100%; series mostly up to 91.7 µM;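 further: combined caspase 3 and 7 activity read by Caspase-Glo luminescence; cells exposed to compound for 16 h before the caspase read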
Method in brief: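 Concentration-response qHTS: compound-induced rise in caspase 3/7 luminescence in human mesangial cells after 16 h, normalized to DMSO and 100 uM tamoxifen controls.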

[9] = Cellular Toxicity (caspase-3) H-4-II-E (AID 663); settings: H-4-II-E rat hepatoma; Potency: caspase-3 activation; series mostly up to 92.2 µM;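 further: cells exposed to compound for 16 hr before readout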
Method in brief: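 Apoptosis induction is scored as increased luminescence from caspase 3/7 substrate cleavage in rat hepatoma H-4-II-E cells exposed to compound for 16 hr. Activity is scaled between DMSO and 100 uM tamoxifen.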

[10] = Cellular Toxicity (caspase-3) Hek293 (AID 664); settings: HEK293 caspase-3 activation, DMSO = 0%, 100 µM tamoxifen = 100%; at 92.2 µM (top of the series);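 further: cells exposed to compound for 16 h at 37 °C before readout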
Method in brief: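 Activation of caspase-3/7 is measured as increased luminescence from cleaved peptide-aminoluciferin substrate in HEK293 cells treated 16 hours at 37 °C. AC50 values come from Hill-equation fits of concentration-response data.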

[11] = Cellular Toxicity (caspase-3) N2a (AID 665); settings: N2a cells, luminescence, normalized: DMSO 0%, 10 µM staurosporine 100%; series mostly up to 92.2 µM;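 further: compound exposure lasted 16 h at 37 °C before readout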
Method in brief: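 Plated mouse neuroblastoma N2a cells received titrated compounds for 16 h in complete medium. Caspase activity was then detected with a peptide-aminoluciferin luminescent reagent.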

[12] = Cellular Toxicity (caspase-3) NIH 3T3 (AID 666); settings: NIH 3T3 caspase-3 activation, apoptosis/toxicity, 0% DMSO, 100% is 100 µM tamoxifen; series mostly up to 92.2 µM;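 further: caspase signal read after 16 h compound exposure; 0% = DMSO basal and 100% = 100 µM tamoxifen stimulation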
Method in brief: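 Concentration-response qHTS in NIH 3T3 mouse fibroblasts scores caspase-3/7 activation as rising luminescence after 16 hr compound exposure. Signals are scaled between DMSO-only and 100 uM tamoxifen.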

[13] = Cellular Toxicity (caspase-3) Renal Proximal Tubule (AID 667); settings: renal proximal tubule cells, primary cells freshly taken from rat; Potency: caspase-3 activation; series mostly up to 91.7 µM;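 further: cells exposed to compound for 16 hours at 37 °C before detection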
Method in brief: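 Primary rat proximal tubule cells, 1000/well, 5 h plating at 37 °C, then compound 16 h at 37 °C. Caspase-Glo 3/7 reagent, 1 h RT, luminescence. Normalized to DMSO (basal) and 10 uM staurosporine (100%); Hill-fit AC50.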

[14] = MultiTox-Fluor Cytotoxicity Assay - LYMP1-003 - Live Cells (AID 962); settings: LYMP1-003 lymphoblastoid cells, MultiTox-Fluor live-cell protease fluorescence; series mostly up to 92.2 µM;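 further: 0% = DMSO only and full loss = 92 µM tetraoctylammonium bromide; cytotoxic hits lower the live-cell protease signal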
Method in brief: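 Cells plated at 2500 per well and incubated 5 hr; compounds added and incubated 16 hr at 37 C; MultiTox-Fluor reagent added for 60 min at room temperature; fluorescence of liberated AFC measured at 405/510 nm.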

[15] = Cell Viability - LYMP2-003 (AID 965); settings: LYMP2-003 lymphoblastoid cell viability; series mostly up to 92.2 µM;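 further: cells exposed to compounds for 24 h before reading; 0% = DMSO only and full effect = 92 µM tetraoctylammonium bromide; nearly all actives have a fitted effect of over 50% in size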
Method in brief: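 Human lymphoblastoid cells (2500/well) were pre-incubated 5 hr at 37 C, then exposed to compounds over a concentration range for 24 hr at 37 C. Intracellular ATP was read by CellTiter-Glo luminescence; AC50 came from Hill-equation fits.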

[16] = qHTS Assay for Identification of Small Molecule Inducers of Hypoxia Response (AID 2120; active means well fitted curve in the direction sought with a large enough effect in the signal ratio, with a control signal flat, not every such curve was filed as active; the % refers to the signal ratio; further: 0% is about no effect); settings: hypoxia response reporter cells, beta-lactamase ratio readout; series mostly up to 104 µM
Method in brief: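 Induction of beta-lactamase reporter activity was measured in CellSensor HRE-bla ME-180 cells after 17 h compound treatment at 37 degrees C, using CCF4 substrate and the 460nm/530nm emission ratio to derive AC50 values.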

[17] = biological target: Peroxisome proliferator-activated receptor alpha (Homo sapiens) (UniProt Q07869); experiment: qHTS assay for small molecule agonists of the peroxisome proliferator-activated receptor alpha (PPARalpha) signaling pathway (AID 651778); settings: PathHunter PPARalpha complementation, chemiluminescence, 6 h; max response: stronger effect = higher value; further: % of control where 0% means no effect
Sequence of Peroxisome proliferator-activated receptor alpha (Homo sapiens) (Q07869 whole entry, looked up): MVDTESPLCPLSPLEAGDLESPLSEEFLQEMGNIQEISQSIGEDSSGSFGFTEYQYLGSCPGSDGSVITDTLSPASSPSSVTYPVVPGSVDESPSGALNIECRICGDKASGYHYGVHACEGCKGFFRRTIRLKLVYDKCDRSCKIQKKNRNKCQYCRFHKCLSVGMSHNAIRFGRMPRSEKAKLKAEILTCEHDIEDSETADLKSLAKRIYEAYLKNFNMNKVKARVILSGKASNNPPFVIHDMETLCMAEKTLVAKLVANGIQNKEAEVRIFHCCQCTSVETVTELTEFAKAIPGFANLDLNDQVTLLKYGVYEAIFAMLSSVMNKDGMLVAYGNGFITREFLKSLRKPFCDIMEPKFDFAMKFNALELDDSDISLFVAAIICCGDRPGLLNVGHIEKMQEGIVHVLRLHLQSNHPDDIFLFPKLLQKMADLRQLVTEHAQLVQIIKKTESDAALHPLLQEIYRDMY
Method in brief: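 Chemiluminescence from complemented enzyme reported PPARalpha activation in cells after 6 hr of compound treatment at 37 C. The detection reagent was incubated for 60 min at room temperature, and compounds were scored as agonists.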

[18] = qHTS assay for small molecule agonists of the antioxidant response element (ARE) signaling pathway measured by Nrf2-dependant transcriptional activity - cell viability counter screen (AID 720653; active means well fitted curve in the direction sought with a large enough effect in the repeat runs; an effect the other way counts as inactive or inconclusive; further: on the % scale 0 is the no-effect control and ±100 the full control effect); settings: ARE-bla HepG2 viability, CellTiter-Glo ATP luminescence, 16 h; max response: stronger effect = lower value
Method in brief: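 Cytotoxicity counter screen: intracellular ATP quantified by CellTiter-Glo luminescence in the same ARE-bla HepG2 plates, after 16 h compound exposure and a 2 h beta-lactamase substrate step.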

[19] = qHTS assay for cell viability of HEK293 cells (AID 743288); settings: ATP luminescence (CellTiter-Glo), 18 h; max response: stronger effect = lower value; further: on the % scale 0 is the no-effect control and ±100 the full control effect; nearly all actives have a fitted effect of over 50% in size
Method in brief: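 Parental HEK293 cells were seeded at 2,000 cells/well, rested at least 5 h at 37 C, then exposed to compounds in DMSO for 18 h at 37 C. Viability was read as ATP-dependent luciferase luminescence after 30 min at room temperature.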

[20] = qHTS assay for cell viability of the p53RE-bla HCT-116 cell line (AID 743292); settings: p53RE-bla HCT-116 viability, ATP luminescence, 16 h; series mostly up to 95 µM; further: on the % scale 0 is the no-effect control and ±100 the full control effect; nearly all actives have a fitted effect of over 55% in size
Method in brief: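 Viability of compound-treated p53RE-bla HCT-116 cells is taken from ATP-dependent luciferase luminescence. Treatment lasts 16 h at 37 C after a 5 h settling period; detection follows 30 min at room temperature.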

Nc1cc(C(=O)O)c(O)c(S(=O)(=O)O)c1
inactive: Potency [1] > 92 µM | Potency [2] | Potency [3] | Potency [4] | Potency [5] | Potency [6] | outcome [7] | outcome [8] | Potency [9] | caspase-3 activation [10] 0.407% | outcome [11] | outcome [12] | Potency [13] | Potency [14] | Potency [15] | Potency [16] | max response [17] -5.08% | max response [18] 2.52% | max response [19] -1.32% | Potency [20]

Brc1ccc(-c2ccccc2)cc1
inactive: Potency [1] > 92 µM | Potency [2] | Potency [3] | Potency [4] | Potency [5] | Potency [6] | outcome [7] | outcome [8] | Potency [9] | caspase-3 activation [10] -0.717% | outcome [11] | outcome [12] | Potency [13] | Potency [14] | Potency [16] | max response [17] -2.37% | max response [18] -10.1% | Potency [20]

OCC(CO)(CBr)CBr
inactive: Potency [1] > 92 µM | Potency [2] | Potency [3] | Potency [4] | Potency [5] | Potency [6] | outcome [7] | outcome [8] | Potency [9] | caspase-3 activation [10] -0.451% | outcome [11] | outcome [12] | Potency [13] | Potency [14] | Potency [15] | Potency [16] | max response [17] -0.558% and -3.38% | max response [18] 9.25% and 7.51% | max response [19] -6.95% and -8.44% | Potency [20]

CCOC(=O)C1OC1c1ccccc1 (stereo not drawn)
inactive: Potency [1] > 92 µM | Potency [2] | Potency [3] | Potency [4] | Potency [5] | Potency [6] | outcome [7] | outcome [8] | Potency [9] | caspase-3 activation [10] 0.955% | outcome [11] | outcome [12] | Potency [13] | Potency [14] | Potency [15] | Potency [16] | max response [17] -1.32% | max response [18] 8.37% | max response [19] -1.14% | Potency [20]

COc1cc(-c2ccc(N=C=O)c(OC)c2)ccc1N=C=O
inactive: Potency [1] > 92 µM | Potency [2] | Potency [3] | Potency [4] | Potency [5] | Potency [6] | outcome [7] | outcome [8] | Potency [9] | caspase-3 activation [10] 2.71% | outcome [11] | outcome [12] | Potency [13] | Potency [14] | Potency [15] | Potency [16] | max response [17] 20.1% | max response [18] 21.7% and 2.99% | max response [19] -1.14% and -5.75% | Potency [20]

CCCCC(CC)COCCCN (stereo not drawn)
inactive: Potency [1] > 92 µM | Potency [2] | Potency [3] | Potency [4] | Potency [5] | Potency [6] | outcome [7] | outcome [8] | Potency [9] | caspase-3 activation [10] -1.34% | outcome [11] | outcome [12] | Potency [13] | Potency [14] | Potency [15] | Potency [16] | max response [17] -9.53% | max response [18] -14.9% | max response [19] 10.2% | Potency [20]
